Cruzain Triton: qHTS Assay for Promiscuous and Specific Inhibitors of Cruzain (with detergent); Cruzipain (Trypanosoma cruzi), P25779; Potency, µM, for inactives: max response, negative = inhibition, usual class: inhibitors; purified cruzain, Z-FR-AMC fluorescence, 0.01% Triton; AID 1478, 2009; 200,000 compounds, 0.43% hits;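 further: plate controls were neutral wells for no effect and buffer without enzyme for full effect; nearly all actives have a fitted effect of over 40% in size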
Target sequence (P25779 123-467 limits assumed): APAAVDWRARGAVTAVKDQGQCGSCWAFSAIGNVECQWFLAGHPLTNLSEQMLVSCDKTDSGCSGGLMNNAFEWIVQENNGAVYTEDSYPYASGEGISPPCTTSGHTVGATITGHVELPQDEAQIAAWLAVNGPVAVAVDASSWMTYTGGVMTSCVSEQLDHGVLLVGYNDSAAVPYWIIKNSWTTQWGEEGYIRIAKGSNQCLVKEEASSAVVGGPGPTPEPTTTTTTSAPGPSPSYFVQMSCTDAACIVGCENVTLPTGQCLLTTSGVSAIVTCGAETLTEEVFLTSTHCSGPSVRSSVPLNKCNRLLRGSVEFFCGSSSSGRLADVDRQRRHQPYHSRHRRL
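Compounds were screened in titration against cruzain (1.5 nM) with 0.01% Triton X-100 to counter colloidal aggregation. Activity was the AMC fluorescence increase over 60 s after adding 2 uM Z-FR-AMC at pH 5.5.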
Cruzain inh noDet: qHTS Assay for Promiscuous and Specific Inhibitors of Cruzain (without detergent); Cruzipain (Trypanosoma cruzi), P25779; purified cruzain, Z-FR-AMC fluorescence, no detergent; Potency, µM, without a hit: max response, negative = inhibition, actives largely listed as inhibitors; 200,000 compounds, 2.3% hits; AID 1476, 2009;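 further: plate controls were enzyme without inhibitor for no effect and buffer without enzyme for full effect; nearly all actives have a fitted effect of over 40% in size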
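Detergent-free condition (0.00005% Triton X-100) in acetate buffer pH 5.5 with DTT. 1.5 nM enzyme and compound were pre-mixed 15 min, then 2 uM Z-FR-AMC substrate added; reaction progress from fluorescence change between first and third reads (60 s).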
An asterisk follows results filed as active; ? = inconclusive. Most compounds without a hit are left out; they make up all but 2.4% or so of the library. The call rests on the fitted dose curve; in most records, active means well fitted curve in the direction sought with a large enough effect; inconclusive means small, poorly fitted or top-dose-only effect, or another doubt; inactive means no such curve, though single readings can be large; an effect the other way counts as inactive or inconclusive. Potency means the concentration at half of the fitted maximal effect.

SMILES	Cruzain Triton	Cruzain inh noDet
CCn1c(=O)c(C(=O)NNS(=O)(=O)c2ccc(C)cc2)c(O)c2ccccc21	-7%	0%
COc1cc(-c2ccc(N=C=O)c(OC)c2)ccc1N=C=O	-4%	32µM*
CCN(CC)c1nc(C#N)cc(-c2ccc(OC)cc2)n1	-14%	-14%
CN1CCN(C(CNC(=O)C(=O)Nc2ccc(F)cc2F)c2ccc3c(c2)OCO3)CC1 (configuration not stated)	-2%	-5%
Cc1ccccc1Cn1ccn(-c2ccc(F)c(F)c2)c(=O)c1=O	-3%	-3%
CCOc1ccc(NC(=O)CSc2oc(-c3ccco3)nc2S(=O)(=O)c2ccc(Cl)cc2)cc1	3%	21%
Cc1cccc(CNC(=O)CCCN2C(=O)COc3ccc(C)cc32)c1	-5%	20%
O=C(CNC(=O)c1cccc(F)c1)OCC(=O)N1CCCCC1	25µM*	?
CCCCN(Cc1ccccc1)S(=O)(=O)c1ccc2c(c1)CC(C)N2C(=O)CC (configuration not stated)	8%	-11%
Cc1cccc(NC(=O)CN2C(=O)N/C(=C\c3ccc(N4CCOCC4)cc3)C2=O)c1	-4%	-21%
CCN(CC)S(=O)(=O)c1ccc(C(=O)NCCSc2c(-c3ccccc3)[nH]c3ccccc23)cc1	2%	?
CC(=O)N1CCN(c2ccccc2NC(=O)c2cc(Br)ccc2Cl)CC1	-2%	3%
CCn1c(-c2cc(Br)cc(OC)c2O)nc2cc(S(=O)(=O)N(C)C)ccc21	-5%	20µM*
Cc1ccc(S(=O)(=O)c2nc(-c3cccc(C)c3)oc2N2CCN(c3ccccc3)CC2)cc1	-2%	-4%
COc1cn(CC(=O)Nc2c(C)cc(C)cc2C)c(CN2CCCCC2)cc1=O	3%	-5%
Cc1ccc(CNC(=O)C2CCN(S(=O)(=O)c3c(C)noc3/C=C/c3cccs3)CC2)cc1	-5%	0%
O=C(COc1ccc(Br)cc1Br)NC(=S)Nc1cccc(CO)c1	-9%	?
O=C(c1ccccc1F)N1c2nc(-c3ccco3)nn2C2(CCCCC2)[C@@H]2CCCC[C@@H]21	-5%	10%
COc1ccc(C)cc1N(C(=O)c1ccccc1)c1nc2ccccc2s1	-4%	?
N[C@@H](Cc1ccccc1)c1nnc(SCc2ccccc2Cl)o1	4%	18%
O=C(Nc1nnc(C2CCCCC2)s1)c1ccc(Br)s1	-2%	25µM*
CC(C)c1cccc(C(C)C)c1NC(=O)c1ccc(OCC(=O)NCc2ccccc2)cc1	0%	7.9µM*
O=C(NC(Cc1ccccc1)C(=O)Oc1ccc2c(C(F)(F)F)cc(=O)oc2c1)OCc1ccccc1 (configuration not stated)	11µM*	?
Cc1ccc(C(=O)NC(=S)N2CCN(c3ccc([N+](=O)[O-])cc3)CC2)cc1	-8%	14%
Cc1cccc(-c2noc(CN(C(C)C)S(=O)(=O)c3ccc(Br)cc3)n2)c1	-7%	-25%
SMILES	Cruzain Triton	Cruzain inh noDet
COc1ccc(-c2nnc(SCC(=O)Nc3cc(F)ccc3C)o2)cc1	4%	2%
COc1ccc(C2(C(=O)Nc3nncs3)CCCC2)cc1	2%	-2%
CCOc1cc(/C=C2\CCC/C(=C\c3cc(Cl)c(O)c(OCC)c3)C2=O)cc(Cl)c1O	6%	13µM*
CCn1c(SCc2ccc(F)cc2Cl)nc(=O)c2c(C(=O)OC)cc(C3CC3)nc21	-4%	11%
Cc1cccc(NC(=O)C(=O)NCCc2sc(-c3ccccc3)nc2C)c1C	-1%	-7%
COc1ccccc1[C@H]1C(c2ccccc2)=NN(c2ccccc2)[C@@H]1CO	-26%	?
Cc1nc(C(=O)Nc2cccc(Cl)c2Cl)nn1-c1cc(OC(C)C)c(Cl)cc1Cl	-2%	?
CC(=O)c1ccc(NC(=O)CN2C(=O)/C(=C/C(C)=C/c3ccccc3)SC2=S)cc1	-5%	10µM*
Cc1ccc(C)c(CN2C(=O)c3ccccc3S(=O)(=O)c3ccc(C(=O)Nc4ccccc4C(F)(F)F)cc32)c1	-5%	?
CN(C)S(=O)(=O)c1cccc(NC(=O)COC(=O)c2cc(-c3cccc(Br)c3)nc3ccccc23)c1	-1%	10µM*
CC(C)(C)c1ccc(-c2cc(C(=O)NNC(=O)Nc3ccccc3)c3ccccc3n2)cc1	-3%	?
COC(=O)c1c(NC(=O)CSc2nnnn2-c2ccccc2)sc2c1CCC(C(C)(C)C)C2 (configuration not stated)	-2%	6.3µM*
COc1ccc(CN(Cc2ccco2)c2cnc(S(C)(=O)=O)nc2C(=O)Nc2ccc(C)cc2C)cc1	-4%	?
O=C(Cc1ccccc1)NC(=S)Nc1cc(C(F)(F)F)ccc1Cl	-1%	-4%

Bioassay records deposited in PubChem by National Center for Advancing Translational Sciences (NCATS).
